Some test systems named below: SR leukemia; RPMI-8226 leukemia; OVCAR-8 ovarian; OVCAR-5 ovarian; OVCAR-4 ovarian; SK-OV-3 ovarian; IGROV1 ovarian; OVCAR-3 ovarian; HS 578T breast; NCI/ADR-RES ovarian; T-47D breast; BT-549 breast; MDA-MB-435 melanoma; SW-620 colon; MCF7 breast; HCT-116 colon; HCC-2998 colon; KM12 colon.
What all share (assay): NCI-60 one-dose screen, 48 h (100 = growth as untreated, 0 = no growth, -100 = all killed)
Conditions in all cases: 10 µM unless noted

About 83,000 compounds went through this panel and 20% of them were active in at least one assay; those are over-represented in the sample as a whole.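 Percent growth is the endpoint: 0 to 100 indicates growth inhibition (40 means 60% inhibition), 0 means no net growth, and negative values indicate cell death.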 Values without a mark were called inactive. Activity calls are given as the source filed them. How the source made its calls: active means growth percent below 10; inactive means the rest.

With `Cc1nc2c(c(-c3ccccc3)n1)Cc1c(ccc3ccccc13)O2`, the growth in the experiment with SR leukemia is 107%; in the experiment with RPMI-8226 leukemia, 87%; with OVCAR-8 ovarian it was 95.1%; in the experiment with OVCAR-5 ovarian, 93.1%; with OVCAR-4 ovarian, 99.4%; with SK-OV-3 ovarian, 96.4%. The growth in the experiment with IGROV1 ovarian is 118%; in the experiment with OVCAR-3 ovarian, 99.1%; in the experiment on HS 578T breast it was 83.3%; in the experiment on NCI/ADR-RES ovarian, 98%; with T-47D breast, 84.6%; in the experiment with BT-549 breast, 90%. In addition, the growth in the experiment on MDA-MB-435 melanoma was 119%; with SW-620 colon it was 96.4%; with MCF7 breast it was 89.1%; in the experiment with HCT-116 colon it was 90.6%; in the experiment on HCC-2998 colon, 111%; in the experiment on KM12 colon it was 89.1%.

As to `COc1ccc(-c2ccc(-c3ccc(C(=N)N)nc3)s2)cc1`, the growth is 0.29% (active) with SR leukemia; -41.1% (active) with RPMI-8226 leukemia; -17.4% (active) in the experiment with OVCAR-8 ovarian; -73.1% (active) in the experiment with OVCAR-5 ovarian; -79.7% (active) in the experiment with OVCAR-4 ovarian; 89.2% in the experiment with SK-OV-3 ovarian. Also, the growth in the experiment with IGROV1 ovarian was -84.3% (active); in the experiment with OVCAR-3 ovarian, -87.1% (active); with HS 578T breast it was -47.5% (active); with NCI/ADR-RES ovarian it was 25.5%; in the experiment with T-47D breast, -31.1% (active); in the experiment on BT-549 breast it was 84%. Also, the growth was -95.8% (active) in the experiment on MDA-MB-435 melanoma; -65.7% (active) in the experiment with SW-620 colon; -65.5% (active) in the experiment with MCF7 breast; -60.4% (active) in the experiment with HCT-116 colon; -44.9% (active) with HCC-2998 colon; -73.7% (active) with KM12 colon.

In the case of `Cc1cc(N2CCOCC2)nc(N(CCCNc2ccnc3cc(Cl)ccc23)Cc2ccc3c(c2)OCO3)n1`, the growth in the experiment on SR leukemia is -29.2% (active); with RPMI-8226 leukemia it was -2.52% (active); in the experiment with OVCAR-8 ovarian, -52.4% (active); in the experiment with OVCAR-5 ovarian, 22.7%; in the experiment with OVCAR-4 ovarian, -37.9% (active); in the experiment on SK-OV-3 ovarian, 18.9%. Also, the growth in the experiment with IGROV1 ovarian was 4.36% (active); in the experiment with OVCAR-3 ovarian, -88.6% (active); in the experiment on HS 578T breast, 9.54% (active); in the experiment with NCI/ADR-RES ovarian, -36.1% (active); with T-47D breast it was -45.9% (active); with BT-549 breast it was -38.3% (active). Also, the growth with MDA-MB-435 melanoma was -45.1% (active); in the experiment on SW-620 colon, -3.78% (active); with MCF7 breast, 3.11% (active); in the experiment on HCT-116 colon, -76.9% (active); with HCC-2998 colon it was -58.2% (active); with KM12 colon, 0.0851% (active).

As for `Cc1ccc(Nc2oc(-c3ccccc3)nc2[P+](c2ccccc2)(c2ccccc2)c2ccccc2)cc1`, the growth in the experiment on SR leukemia was 8.76% (active); with RPMI-8226 leukemia, -38.3% (active); with OVCAR-8 ovarian, -27.3% (active); with OVCAR-5 ovarian, 11.3%; in the experiment on OVCAR-4 ovarian, 6.45% (active); in the experiment with SK-OV-3 ovarian, -33.7% (active). Moreover, the growth in the experiment on IGROV1 ovarian is -11.9% (active); in the experiment with OVCAR-3 ovarian, -30.7% (active); with HS 578T breast, -38.9% (active); in the experiment on NCI/ADR-RES ovarian it was -52.3% (active); in the experiment on T-47D breast, -28.5% (active); in the experiment on BT-549 breast, -21.5% (active). Besides, the growth was -62.8% (active) with MDA-MB-435 melanoma; -48.2% (active) in the experiment on SW-620 colon; -20.2% (active) in the experiment on MCF7 breast; -66.4% (active) with HCT-116 colon; -89.4% (active) in the experiment on HCC-2998 colon; -51.5% (active) in the experiment with KM12 colon.

In the case of `Cc1c2cnccc2c(C)c2c1c1cc(C(=O)O)ccc1n2C`, the growth was 18.6% in the experiment with SR leukemia; -1.59% (active) with RPMI-8226 leukemia; 5.83% (active) with OVCAR-8 ovarian; 9.91% (active) in the experiment on OVCAR-5 ovarian; -4.45% (active) in the experiment with OVCAR-4 ovarian; -4.58% (active) in the experiment with SK-OV-3 ovarian. Moreover, the growth in the experiment with IGROV1 ovarian was 0.419% (active); in the experiment on OVCAR-3 ovarian it was 0.0817% (active); with HS 578T breast, 8.93% (active); in the experiment on NCI/ADR-RES ovarian, 3.03% (active); in the experiment on T-47D breast, -10.2% (active); with BT-549 breast, -1.22% (active). For the same compound, the growth is 5.58% (active) with MDA-MB-435 melanoma; 7.21% (active) in the experiment on SW-620 colon; 1.28% (active) in the experiment on MCF7 breast; 2.6% (active) in the experiment with HCT-116 colon; 4.89% (active) in the experiment with HCC-2998 colon; 5.47% (active) with KM12 colon.

On to `COc1ccc(/C=C/C(=O)c2ccc(-n3cc(CN4CCN(c5cc6c(cc5F)c(=O)c(C(=O)O)cn6C5CC5)CC4)nn3)cc2)cc1`, for which the growth in the experiment with SR leukemia was -2.25% (active); with RPMI-8226 leukemia, -24.4% (active); in the experiment on OVCAR-8 ovarian it was 67.4%; with OVCAR-5 ovarian, 92.1%; in the experiment with OVCAR-4 ovarian, 88%; in the experiment with SK-OV-3 ovarian, 76.9%. In addition, the growth in the experiment with IGROV1 ovarian was 26.6%; in the experiment on OVCAR-3 ovarian, 39.3%; in the experiment on HS 578T breast it was 52.8%; in the experiment with NCI/ADR-RES ovarian, 90.7%; in the experiment with T-47D breast, 78.6%; with BT-549 breast, 65.8%. Also, the growth was 22.2% in the experiment with MDA-MB-435 melanoma; 32.8% in the experiment on SW-620 colon; 13.2% in the experiment with MCF7 breast; -31.3% (active) in the experiment on HCT-116 colon; 44% in the experiment with HCC-2998 colon; 42.6% in the experiment with KM12 colon.

For the compound `O=C(O)COc1ccc(F)cc1`, the growth with SR leukemia is 103%; in the experiment with RPMI-8226 leukemia it was 97.5%; in the experiment with OVCAR-8 ovarian it was 102%; in the experiment on OVCAR-5 ovarian it was 109%; in the experiment on OVCAR-4 ovarian, 116%; in the experiment with SK-OV-3 ovarian, 108%. Further, the growth with IGROV1 ovarian is 107%; in the experiment with OVCAR-3 ovarian it was 107%; in the experiment with HS 578T breast, 128%; in the experiment with NCI/ADR-RES ovarian, 101%; in the experiment with T-47D breast, 104%; with BT-549 breast, 119%. Also, the growth in the experiment with MDA-MB-435 melanoma was 108%; with SW-620 colon it was 112%; in the experiment with MCF7 breast, 95.8%; in the experiment with HCT-116 colon, 103%; with HCC-2998 colon, 103%; with KM12 colon, 103%.

With `Cc1cc(C)n(C(=O)CSc2nc3sc4c(c3c(=O)n2-c2ccccc2)CCCCC4)n1`, the growth in the experiment with SR leukemia is 97.8%; in the experiment with RPMI-8226 leukemia, 103%; in the experiment on OVCAR-8 ovarian it was 100%; in the experiment on OVCAR-5 ovarian, 105%; with OVCAR-4 ovarian, 94.2%; in the experiment on SK-OV-3 ovarian it was 99%. The growth with IGROV1 ovarian was 107%; in the experiment on OVCAR-3 ovarian, 104%; in the experiment on HS 578T breast, 96.8%; in the experiment on NCI/ADR-RES ovarian it was 104%; in the experiment on T-47D breast, 89.9%; in the experiment on BT-549 breast it was 100%. The growth with MDA-MB-435 melanoma is 105%; in the experiment with SW-620 colon it was 102%; in the experiment on MCF7 breast, 95.1%; in the experiment on HCT-116 colon it was 104%; in the experiment with HCC-2998 colon, 109%; in the experiment on KM12 colon, 105%.

The values above are taken from PubChem BioAssay (NCI).
